Assay [1] is described as follows: A CellTox Green Cytotoxicity Assay to monitor cytotoxicity in HepG2 cells - 8 hour (AID 1224890). Further: nearly all actives have a fitted effect of over 45% in size. The essentials:
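Real-time, homogeneous cytotoxicity readout: dead-cell DNA staining by CellTox Green in HepG2 monolayers, fluorescence measured at timed intervals up to 40 h of continuous compound exposure.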

Assay [2] is described as follows: qHTS assay to identify small molecule antagonists of the estrogen receptor alpha (ER-alpha) signaling pathway using the BG1 cell line in the presence of 0.1 nM 17-beta-estradiol - cell viability counter screen (AID 1259241). Further: nearly all actives have a fitted effect of over 40% in size. The essentials:
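Live-cell protease activity (CellTiter-Fluor fluorescence, 30 min) was read in the same wells after VM7Luc4E2 cells had been exposed to compounds with 0.1 nM 17beta-estradiol for 22 hr at 37C.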
On the technique in general: qHTS replaces the single test concentration by a dilution series.

Assay [3] in a line: qHTS assay to identify small molecule antagonists of the androgen receptor (AR) signaling pathway using the MDA cell line in the presence of 0.5 nM R1881 - cell viability counter screen (AID 1259242). Further: nearly all actives have a fitted effect of over 45% in size. The essentials:
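Cytotoxicity toward MDA-kb2 cells is measured by CellTiter-Fluor live-cell protease fluorescence after 16 hr compound exposure at 37C in the presence of 0.5 nM R1881 stimulator.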

For assay [4], the target named is Estrogen receptor (Homo sapiens) (UniProt P03372). In words: qHTS assay to identify small molecule antagonists of the estrogen receptor alpha (ER-alpha) signaling pathway using the BG1 cell line in the presence of 0.1 nM 17-beta-estradiol (AID 1259244). Further: nearly all actives have a fitted effect of over 50% in size. In short, it runs like this:
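After 5 days in hormone-depleted medium (charcoal-stripped serum, no phenol red), VM7Luc4E2 cells were seeded, incubated 24 h, then co-treated with compound and 0.1 nM (final) estradiol for 22 h before luminescence detection.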

Assay [5] can be described thus: qHTS assay to identify small molecule HDAC inhibitors (AID 1259364). Further: nearly all actives have a fitted effect of over 45% in size. Further: potency means the concentration at half of the fitted maximal effect. In short, it runs like this:
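Homogeneous cell-based luminescent assay of endogenous class I/II HDAC activity; HCT-116 cells, 2 h compound exposure, 30 min HDAC-Glo development at RT.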

Assay [6] is described as follows: qHTS assay to identify small molecule HDAC inhibitors - cell viability counter screen (AID 1259365). Further: series mostly up to about 92 µM; nearly all actives have a fitted effect of over 50% in size. In short, it runs like this: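 HCT-116 (wild type), 1,500 cells/well, overnight 37C/5% CO2; compound in DMSO 2hr; CellTiter-Glo 30min RT; luminescence read.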
Assay [7] in a line: qHTS assay to identify small molecule agonists of the sonic hedgehog signaling (Shh) pathway - cell viability counter screen (AID 1259366). Further: nearly all actives have a fitted effect of over 50% in size. In short, it runs like this:
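CellTiter-Fluor fluorescence read-out, 1 hr at 37C, added after 23hr compound exposure. Cells: 3T3 Gli1-Luc, an NIH/3T3 clone with stably integrated Gli1-Luc reporter, plated 4hr before compound.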

A short description of assay [8]: qHTS assay to identify small molecule antagonists of the sonic hedgehog signaling (Shh) pathway - cell viability counter screen (AID 1259367). Further: nearly all actives have a fitted effect of over 55% in size. In short, it runs like this:
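NIH/3T3-derived Gli1-Luc reporter cells (2,000 per well) rested 4 hr at 37 C, then received DMSO compounds plus conditioned medium. After 23 hr of treatment, CellTiter-Fluor was added for 1 hr at 37C and fluorescence read.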

A short description of assay [9]: qHTS assay to identify small molecule agonists of the sonic hedgehog signaling (Shh) pathway (AID 1259368; calls by dose curve;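 further: NIH/3T3-derived 3T3Gli1-Luc cells carrying a stable Gli1-driven firefly luciferase reporter; series mostly up to about 92 µM; nearly all actives have a fitted effect of over 15% in size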). The essentials: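 Steps: seed 3T3 Gli1-Luc cells, incubate 4 hr at 37 C, pin-transfer compounds in DMSO alongside a positive control, incubate 24 hr, add luciferase detection reagent, wait 30 min at room temperature, read luminescence.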
Assay [10] has as its target Estrogen receptor beta (Homo sapiens) (UniProt Q92731). In words: qHTS assay to identify small molecule antagonists of the estrogen receptor beta (ER-beta) signaling pathway (AID 1259378; active means well fitted inhibition curve with a large enough effect in the signal ratio in the repeat runs, not every such curve was filed as active; the % refers to the signal ratio). The essentials: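 ER-beta-UAS-bla HEK293T (GripTite) cells in 2% charcoal-stripped FBS medium were preincubated 6 hr at 37C, dosed with compound, then stimulated with 1 nM E2 (final) for 16 hr; beta-lactamase reporter read by B/G FRET fluorescence after 2 hr substrate loading.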

Assay [11] in a line: qHTS assay to identify small molecule agonists of the androgen receptor (AR) signaling pathway in the presence of an antagonist - cell viability counter screen (AID 1259379).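 Further: MDA-kb2 human breast cancer cells carrying an MMTV luciferase reporter; series mostly up to about 92 µM; nearly all actives have a fitted effect of over 25% in size.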 In short, it runs like this:
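Fluorescence from CellTiter-Fluor, added after 15 hr and read 1 hr later, gave cell viability. Cells were MDA-kb2 exposed to compounds (15 concentrations) in the presence of 3.0uM nilutamide at 37C, 0% CO2.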

Assay [12] can be described thus: qHTS assay to identify small molecule agonists of the estrogen receptor beta (ER-beta) signaling pathway - cell viability counter screen (AID 1259380). Further: nearly all actives have a fitted effect of over 30% in size. In short, it runs like this: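 Same-well viability counter screen. Cells: ER-beta-UAS-bla HEK293T, plated 6 hr before compound, in 2% charcoal-stripped FBS. Compound exposure 16 hr, 37C; viability by CellTiter-Glo luminescence after 30 min at room temperature.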

Assay [13] can be described thus: qHTS assay to identify small molecule antagonists of the estrogen receptor beta (ER-beta) signaling pathway - cell viability counter screen (AID 1259382). Further: series mostly up to about 92 µM; nearly all actives have a fitted effect of over 55% in size. The essentials:
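Following a 6 hr plating period, HEK293T cells carrying a UAS-driven beta-lactamase reporter under ER-beta control received compounds and 1nM E2 (final). After 16 hr at 37C and 2 hr substrate loading, CellTiter-Glo luminescence indicated viability.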

Assay [14] concerns the target Estrogen receptor (Homo sapiens) (UniProt P03372). In words: qHTS assay to identify small molecule agonists of the estrogen receptor alpha (ER-alpha) signaling pathway in the presence of an antagonist (AID 1259383; calls by dose curve; further: top concentration of the series differs between compounds; nearly all actives have a fitted effect of over 15% in size). The essentials:
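Cells are hormone-deprived for 5 days (charcoal-stripped FBS, no phenol red), plated for 24hr, spiked with 10.0nM ICI-182,780, then dosed at 15 concentrations. After 22hr at 37C, ONE-Glo luminescence reports ERE-luciferase activity.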

The nature of assay [15]: qHTS assay to identify small molecule agonists or antagonists of the thyroid stimulating hormone receptor (TSHR) signaling pathway - wild type cell line counter screen (AID 1259384; calls by dose curve). In short, it runs like this: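 Wild-type HEK293 cells were plated 18 h at 37 C/5% CO2, pin-dosed with compound plus Ro20-1724 medium, held 30 min at room temperature, then given cAMP-d2 and anti-cAMP-cryptate; fluorescence was read after 1 h. Fifteen concentrations, triplicate.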

Assay [16] is described as follows: qHTS assay to identify small molecule antagonists of the sonic hedgehog signaling (Shh) pathway (AID 1259369; calls by dose curve; further: nearly all actives have a fitted effect of over 45% in size). In short, it runs like this: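 Inhibition of Shh signalling is measured as reduced Gli1-response-element firefly luciferase output in an NIH/3T3-derived stable reporter clone stimulated with conditioned medium for 24hr.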
In assay [17] the target is Estrogen receptor beta (Homo sapiens) (UniProt Q92731). In words: qHTS assay to identify small molecule agonists of the estrogen receptor beta (ER-beta) signaling pathway (AID 1259377; active means well fitted activation curve with a large enough effect in the signal ratio in the repeat runs, not every such curve was filed as active; the % refers to the signal ratio). The essentials:
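Beta-lactamase reporter readout: fluorescence of LiveBLAzer B/G FRET substrate after 2 h at room temperature, following 16 h compound treatment of ER-beta-UAS-bla HEK293T cells at 37C in 2% charcoal-stripped FBS medium.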

The structures appear in SMILES notation. Unmarked numbers belong to inactive results. Results filed as inconclusive are left out. Calls of active or inactive are those of the source. Unless noted, the call rests on the fitted dose curve; in most records, active means well fitted curve in the direction sought with a large enough effect in the repeat runs; inconclusive means weak or mixed curves; inactive means no such curve, though single readings can be large; an effect the other way counts as inactive or inconclusive.

Results on 9 molecules are retold here after PubChem BioAssay (Tox21).

Sequence of Estrogen receptor beta (Homo sapiens) (Q92731 whole entry, looked up): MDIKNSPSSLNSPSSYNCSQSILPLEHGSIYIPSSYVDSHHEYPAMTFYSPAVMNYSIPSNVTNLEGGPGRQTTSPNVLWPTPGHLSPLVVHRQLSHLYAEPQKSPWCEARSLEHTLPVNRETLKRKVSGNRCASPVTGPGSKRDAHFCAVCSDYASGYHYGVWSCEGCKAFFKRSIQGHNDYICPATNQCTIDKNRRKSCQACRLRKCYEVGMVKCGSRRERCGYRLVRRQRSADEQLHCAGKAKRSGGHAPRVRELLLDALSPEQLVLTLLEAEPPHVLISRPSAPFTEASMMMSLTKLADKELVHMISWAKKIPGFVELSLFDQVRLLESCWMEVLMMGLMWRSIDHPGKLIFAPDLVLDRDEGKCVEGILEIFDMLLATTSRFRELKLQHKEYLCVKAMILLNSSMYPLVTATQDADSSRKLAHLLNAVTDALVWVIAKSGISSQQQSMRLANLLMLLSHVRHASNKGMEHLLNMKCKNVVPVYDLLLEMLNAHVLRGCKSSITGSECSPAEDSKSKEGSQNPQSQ
Sequence of Estrogen receptor (Homo sapiens) (P03372 whole entry, looked up): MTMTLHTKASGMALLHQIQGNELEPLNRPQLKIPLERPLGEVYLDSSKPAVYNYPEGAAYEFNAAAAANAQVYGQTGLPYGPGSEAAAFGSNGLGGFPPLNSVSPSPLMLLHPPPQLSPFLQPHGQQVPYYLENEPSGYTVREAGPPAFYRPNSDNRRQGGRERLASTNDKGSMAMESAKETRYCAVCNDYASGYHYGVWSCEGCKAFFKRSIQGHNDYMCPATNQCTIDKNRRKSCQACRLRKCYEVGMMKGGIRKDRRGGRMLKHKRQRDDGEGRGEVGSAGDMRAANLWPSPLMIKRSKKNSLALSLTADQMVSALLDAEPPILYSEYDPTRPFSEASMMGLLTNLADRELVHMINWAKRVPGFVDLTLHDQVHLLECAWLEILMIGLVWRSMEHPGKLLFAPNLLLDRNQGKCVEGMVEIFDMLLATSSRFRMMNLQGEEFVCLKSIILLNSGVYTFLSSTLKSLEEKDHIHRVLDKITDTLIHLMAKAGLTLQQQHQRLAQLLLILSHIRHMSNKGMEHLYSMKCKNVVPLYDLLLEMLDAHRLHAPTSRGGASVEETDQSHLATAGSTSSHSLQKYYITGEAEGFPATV

As to `CC1=C2[C@@H]([C@H](C)CC[C@H]2/C=C(\C)C(=O)O)[C@H](O)C1`, the Potency result in assay [1], in assay [2], in assay [3], in [4], in assay [5] and in assay [6] was “inactive” each time. For the same molecule, the Potency result in assay [7], in assay [8], in assay [9], in assay [10], in [11] and in [12] was “inactive” throughout. For the same molecule, the Potency result in assay [13], in assay [14] and in [15] was “inactive” throughout.

As to `C/C(C=O)=C\c1ccccc1`, the Potency result in assay [1], in assay [2], in [3], in assay [4], in [6] and in assay [8] was “inactive” throughout. In addition, the Potency entry in assay [9], in assay [16], in assay [17], in [10], in [11] and in assay [12] was “inactive” throughout. Also, the Potency result in assay [13], in assay [14] and in assay [15] was “inactive” in each case. In [5], the Potency was 30 µM (active).

Regarding `CC(C)OC(=O)c1ccccc1C(=O)OC(C)C`, the Potency result in assay [1], in assay [2], in assay [3], in [4], in [5] and in assay [6] was “inactive” throughout. Also, the Potency result in assay [7], in assay [8], in assay [9], in assay [16], in assay [11] and in assay [12] was “inactive” in each case. The Potency result in assay [13], in assay [14] and in assay [15] was “inactive” each time.

In the case of `O=C(O)c1cccc(Oc2ccccc2)c1`, the Potency entry in assay [1], in [2], in assay [3], in assay [4], in assay [5] and in assay [6] was “inactive” each time. Besides, the Potency entry in assay [7], in assay [8], in assay [9], in assay [16], in [11] and in assay [12] was “inactive” each time. Moreover, the Potency entry in [13] and in [14] was “inactive” throughout.

With `O=c1[nH][nH]c(=O)c2cc([N+](=O)[O-])ccc12`, the Potency result in [1], in assay [2], in assay [3], in [4], in [5] and in [6] was “inactive” in each case. The Potency result in assay [7], in [8], in [9], in assay [16], in assay [17] and in assay [10] was “inactive” in each case. The Potency result in assay [11], in assay [12], in [13], in [14] and in assay [15] was “inactive” each time.

As for `COC(C)(C)OC`, the Potency entry in assay [1], in [2], in assay [3], in assay [4], in [5] and in [6] was “inactive” throughout. The Potency entry in assay [8], in assay [9], in assay [16], in assay [11], in assay [12] and in [13] was “inactive” each time. Also, in assay [14], the Potency entry was “inactive”.

On to `FC(F)(F)C(F)(F)C(F)(F)C(F)(F)CCI`, for which the Potency entry in assay [1], in [2], in assay [3], in assay [4], in assay [5] and in assay [6] was “inactive” each time. In addition, the Potency result in assay [7], in assay [8], in [9], in assay [16], in assay [11] and in assay [12] was “inactive” each time. Moreover, the Potency result in assay [13], in assay [14] and in assay [15] was “inactive” throughout.

`Cc1ccc(NC(=O)N(C)C)cc1NC(=O)N(C)C`: the Potency entry in assay [1], in [2], in assay [3], in assay [4], in assay [5] and in assay [6] was “inactive” throughout. Besides, the Potency result in [8], in assay [9], in [11], in assay [12], in assay [13] and in assay [14] was “inactive” in each case.

Turning to `CC[C@H]1OC(=O)[C@H](C)[C@@H](O[C@H]2C[C@@](C)(OC)[C@@H](O)[C@H](C)O2)[C@H](C)[C@@H](O[C@@H]2O[C@H](C)C[C@H](N(C)C)[C@H]2O)[C@](C)(O)C[C@@H](C)CN(C)[C@H](C)[C@@H](O)[C@]1(C)O`, the Potency entry in [1], in assay [2], in assay [3], in [4], in assay [5] and in [6] was “inactive” in each case. In addition, the Potency result in [8], in [9], in assay [17], in assay [10], in assay [11] and in assay [12] was “inactive” throughout. The Potency entry in assay [13], in assay [14] and in assay [15] was “inactive” in each case.
